Results from PubChem BioAssay (NCATS).
Inconclusive results are not listed. A call without a number means that no potency is given here. The source made the active and inactive calls. Calls follow the shape of the dose curve; as a rule, active = well fitted inhibition curve with a large enough effect; inconclusive = small, poorly fitted or top-dose-only effect; inactive = flat fitted curve, though single readings scatter.

Key:
KB-3-1 = test: Cytotoxic Profiling of Annotated Libraries Using Quantitative High-Throughput Screening (AID 1296008); details: Five cell lines viability, CellTiter-Glo ATP luminescence, 48-72 h; max response: hits give low values
Procedure, shortened: (§1)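 Compounds were pin-transferred onto cells and incubated 48 or 72 hr at 37 degree Celsius, 95% humidity. CellTiter-Glo was added, plates sat 10 min at room temperature, then ATP-coupled luminescence was imaged as the viability read-out.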

MCC-13 = test: qHTS assay to identify novel small-molecules to repurpose for Merkel cell carcinoma treatment (AID 1296009); details: MCC and control cell lines, CellTiter-Glo viability, 72 h; series mostly up to 46 µM
Procedure, shortened: (§2)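 Viability readout: ATP luminescence (CellTiter-Glo) after 72 hr drug exposure at 37 degree celsius. Dose-response format was 8 points for NPC and 11 points for MIPE; data normalized to in-plate controls.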

MKL-1 = test: as above; details: MCC and control cell lines, CellTiter-Glo viability, 72 h; series mostly up to 46 µM
Procedure, shortened: as §2

MKL-2 = test: as above; details: MCC and control cell lines, CellTiter-Glo viability, 72 h; series mostly up to 46 µM
Procedure, shortened: as §2

NIH3T3 = test: Cytotoxic Profiling of Annotated Libraries Using Quantitative High-Throughput Screening (AID 1296008); details: Five cell lines viability, CellTiter-Glo ATP luminescence, 48-72 h; max response: hits give low values
Procedure, shortened: as §1

HEK293T = test: qHTS assay to identify novel small-molecules to repurpose for Merkel cell carcinoma treatment (AID 1296009); details: MCC and control cell lines, CellTiter-Glo viability, 72 h; at 44.8 µM (top of the series)
Procedure, shortened: as §2

MCC-26 = test: as above; details: MCC and control cell lines, CellTiter-Glo viability, 72 h; series mostly up to 46 µM
Procedure, shortened: as §2

CRL-7250 = normal cell line; test: as above; details: MCC and control cell lines, CellTiter-Glo viability, 72 h; at 44.8 µM (top of the series) unless noted
Procedure, shortened: as §2

HACAT = test: as above; details: MCC and control cell lines, CellTiter-Glo viability, 72 h; at 44.8 µM (top of the series) unless noted
Procedure, shortened: as §2
Also: nearly all actives have a fitted effect of over 60% in size.

CN1C(=O)[C@@H](NC(=O)c2cc3ccccc3[nH]2)N=C(c2ccccc2)c2ccccc21
max response (KB-3-1): 1.71% (inactive)
Potency (MCC-13): inactive
Potency (MKL-1): inactive
Potency (MKL-2): inactive

Nc1ccccc1C(=O)OCC(O)CO (stereo not drawn)
max response (NIH3T3): -1.39% (inactive)
outcome (HEK293T): inactive
Potency (MCC-26): inactive

Clc1ccc(CO/N=C(\Cn2ccnc2)c2ccc(Cl)cc2Cl)c(Cl)c1
Potency (MCC-26): inactive

CC(C)NCCCC1(C(N)=O)c2ccccc2-c2ccccc21
outcome (CRL-7250): inactive

CCCCCCCCCCCCCCCCCCOCC(O)CO (stereo not drawn)
outcome (CRL-7250): inactive

COc1ccc(C(Cl)=C(c2ccc(OC)cc2)c2ccc(OC)cc2)cc1
outcome (CRL-7250): inactive

CC(=O)[C@H]1CC[C@H]2[C@@H]3CC=C4C[C@@H](O)CC[C@]4(C)[C@H]3CC[C@]12C
outcome (CRL-7250): inactive

CCOC(=O)c1ccc(OC(=O)CCCCCN=C(N)N)cc1
outcome (CRL-7250): inactive

C[C@H]1C[C@H]2[C@@H]3CCC4=CC(=O)C=C[C@]4(C)[C@@]3(Cl)[C@@H](O)C[C@]2(C)[C@@]1(O)C(=O)CO
outcome (CRL-7250): inactive

CCc1cc2cc(OC)c(OC)cc2c(Cc2ccccc2)n1
outcome (CRL-7250): inactive

C=C1C(=C/C=C2\CCC[C@]3(C)[C@@H]([C@H](C)/C=C/[C@@H](O)C4CC4)CC[C@@H]23)C[C@@H](O)C[C@@H]1O
outcome (CRL-7250): inactive

O=C(O)CN(CCOCCOCCN(CC(=O)O)CC(=O)O)CC(=O)O
outcome (CRL-7250): inactive [at 0.588 µM]

O=C(Nc1ccc(C(=O)O)c(O)c1)c1ccccc1
outcome (CRL-7250): inactive

OC(C#CCN1CCCC1)(c1ccccc1)c1ccccc1
outcome (CRL-7250): inactive

Nc1c2c(nc3c1CCC3)CCCC2
outcome (CRL-7250): inactive

CC1(C)[C@@H]2CC[C@@]1(C)C(=O)C2
outcome (CRL-7250): inactive

O=C1CC2(CCCC2)CC(=O)N1CCCCN1CCN(c2ncccn2)CC1
outcome (CRL-7250): inactive

O=C(O)CCC(=O)c1ccc(-c2ccccc2)cc1
outcome (CRL-7250): inactive

CCN(CC)C(=O)c1cccc(C)c1
outcome (CRL-7250): inactive

Clc1ccc(Cn2c(CN3CCCC3)nc3ccccc32)cc1
outcome (CRL-7250): inactive

Cn1cnc2c1c(=O)[nH]c(=O)n2C
outcome (CRL-7250): inactive

N[C@@H](Cc1c[nH]c2ccc(O)cc12)C(=O)O
outcome (CRL-7250): inactive

CCC(CN)=C(c1ccccc1)c1ccccc1
outcome (CRL-7250): inactive

NC(CSCC(=O)O)C(=O)O (stereo not drawn)
outcome (CRL-7250): inactive

O=c1[nH]c(=O)c2ccccc2o1
outcome (CRL-7250): inactive

Clc1ccc(C(Cn2ccnc2)OCc2ccc(Sc3ccccc3)cc2)c(Cl)c1 (stereo not drawn)
outcome (CRL-7250): inactive

COc1cccc(N(C)C(=S)Oc2ccc3c(c2)CCCC3)n1
outcome (CRL-7250): inactive

C[C@H](O)C(=O)Nc1c(I)c(C(=O)NC(CO)CO)c(I)c(C(=O)NC(CO)CO)c1I
outcome (CRL-7250): inactive

CCCCC1(COC(=O)CCC(=O)O)C(=O)N(c2ccccc2)N(c2ccccc2)C1=O
outcome (CRL-7250): inactive

Nc1nc2ncc(CNc3ccc(C(=O)N[C@@H](CCC(=O)O)C(=O)O)cc3)nc2c(=O)[nH]1
outcome (CRL-7250): inactive

Cn1cc(C(=O)[C@@H]2CCc3nc[nH]c3C2)c2ccccc21
outcome (CRL-7250): inactive

CC(C)(C)c1ccc(C(=O)CCCCl)cc1
outcome (CRL-7250): inactive

OC(CCN1CCCCC1)(c1ccccc1)c1ccccc1
outcome (CRL-7250): inactive

CN1C[C@H](C(=O)N[C@]2(C)O[C@@]3(O)[C@@H]4CCCN4C(=O)[C@H](Cc4ccccc4)N3C2=O)C[C@@H]2c3cccc4[nH]cc(c34)C[C@H]21
outcome (CRL-7250): inactive

O=C1[C@H]2CCCC[C@H]2C(=O)N1CCCCN1CCN(c2nsc3ccccc23)CC1
outcome (CRL-7250): inactive

CC(=O)[C@@]1(O)CC[C@H]2[C@@H]3CCC4=CC(=O)CC[C@]4(C)[C@H]3CC[C@@]21C
outcome (CRL-7250): inactive

CCCCCC(N)=O
outcome (CRL-7250): inactive

CN(Cc1cc(Br)cc(Br)c1N)C1CCCCC1
outcome (CRL-7250): inactive

CN(C)CCCOC1(Cc2ccccc2)CCCCCC1
outcome (CRL-7250): inactive

CCN(CCCc1ccccc1)CCCc1ccccc1
outcome (CRL-7250): inactive

CC(C)(O)C(Cl)(Cl)Cl
outcome (HACAT): inactive
Potency (MCC-13): inactive

CCOC(C(=O)OCCN(C)C)(c1ccccc1)c1ccccc1
Potency (MCC-13): inactive
